Assay outcomes from PubChem BioAssay.
TDP1 cell noCPT = qHTS for Inhibitors of human tyrosyl-DNA phosphodiesterase 1 (TDP1): qHTS in cells in absence of CPT; DT40 Tdp1-/- hTDP1 cells, no CPT, ATP luminescence, 48 h; Potency, µM (series often up to 46.2 µM), without a hit: at the top dose activity change, negative = growth inhibition, most hits filed as inhibitors; 420,000 compounds, 15% hits; note: nearly all actives have a fitted effect of over 55% in size
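Growth of hTDP1-complemented DT40 Tdp1-knockout cells is measured by ATP luminescence after at least 48 hr compound exposure at 37 °C, with DMSO substituting for the 20 nM CPT used in the parallel screen.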
KB-V1 cytotox = kills drug-selected multidrug resistant KB-V1 cells; Potency, µM (titrated, usually from 46.1 µM), most hits filed as cytotoxic; 400,000 compounds, 3.4% hits; KB-V1 MDR cells viability, CellTiter-Glo, 72 h; AID 1347076; note: nearly all actives have a fitted effect of over 60% in size
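KB-V1 cells (P-gp-expressing MDR subline of KB-3-1) in phenol-red-free DMEM with 10% FBS were exposed to library compounds over a concentration series for 72 h at 37 degrees C. Viability read by CellTiter-Glo luminescence; concentration-effect curves fitted after normalization.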
KB-3-1 tox = KB-3-1 parental cell cytotoxicity; KB-3-1 viability, CellTiter-Glo ATP luminescence, 72 h; Potency, µM (titrated, usually from 46.1 µM), most hits filed as cytotoxic; 400,000 compounds, 1.4% hits; AID 1347075; note: nearly all actives have a fitted effect of over 60% in size
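Parental KB-3-1 viability, qHTS format: 72 h compound exposure, 37 °C; CellTiter-Glo; media-only wells and DMSO plates as controls; concentration-effect fits on corrected data.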
HT1080-NT tox = kills 2HG-producing HT-1080-NT fibrosarcoma cells; HT-1080-NT fibrosarcoma viability, CellTiter-Glo ATP luminescence, 48 h; 360,000 compounds, 1.6% hits; Potency, µM (doses to about 46.1 µM), without a hit: top-dose activity, negative = less viability, usual class: cytotoxic; AID 686970;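 note: NT is the 2HG producing partner of a matched IDH1 knockdown line; 0% = DMSO-treated cells and -100% = media-only wells without cells; nearly all actives have a fitted effect of over 55% in size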
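Luminescent CellTiter-Glo readout after 48 hours of compound exposure at 37 degrees C defined viability of HT-1080-NT cells. Activity was normalized to DMSO wells and cell-free media wells; concentration-response curves were fitted and assigned curve classes.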
DT40 TDP1 CPT = DT40-hTDP1 cell growth loss with CPT; chicken DT40 Tdp1-/-;hTDP1 cells + 20 nM CPT, ATP luminescence, 48 h; Potency, µM (series often up to 46.2 µM), inactives show at the top dose activity change, negative = growth inhibition, actives largely listed as inhibitors; 420,000 compounds, 12% hits; AID 686979; note: nearly all actives have a fitted effect of over 55% in size
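Cell growth measured by CellTiter-Glo luminescence after a minimum 48 h, 37 C compound exposure with 20 nM CPT in Tdp1-knockout DT40 cells stably expressing hTDP1, seeded 400/well; qHTS titration format.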
HT1080 IDH1KD tx = HT-1080 IDH1 knockdown cell toxicity (counter line); HT-1080 IDH1 knockdown viability, ATP luminescence, 48 h; Potency, µM (series often up to 46.1 µM), for inactives: at the top dose activity, negative = toxicity, usual class: cytotoxic; 360,000 compounds, 2% hits; AID 686971;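 note: 0% = DMSO wells and -100% = cell-free medium wells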
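Assay cells: HT-1080 with IDH1 knockdown, 750 per well, RPMI/5% FBS. Exposure: 48 h at 37 °C following 2 h pre-incubation. Read: CellTiter-Glo luminescence; fitted concentration-response, curve class assigned.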
* hit, by the source's call; i = inactive; ? = inconclusive; . = no result shown. Rows were chosen to be rich in hits. Some 19% of all compounds tested hit in one or more screens of this group. Calls come from the whole dose curve; as a rule, active = well fitted curve in the direction sought with a large enough effect; inconclusive = small, poorly fitted or top-dose-only effect, or another doubt; inactive = no such curve, though single readings can be large; an effect the other way counts as inactive or inconclusive. Unless noted, % is set by controls: 0 for no effect and ±100 for the full control effect; potency is the fitted concentration of half-maximal effect.

SMILES	TDP1 cell noCPT	KB-V1 cytotox	KB-3-1 tox	HT1080-NT tox	DT40 TDP1 CPT	HT1080 IDH1KD tx
NC(=O)NN=C1c2cc(S(=O)(=O)N3CCOCC3)ccc2-c2ccc(S(=O)(=O)N3CCOCC3)cc21	3.0%	i	i	.	?	.
COc1ccc(CNC(=O)C(C)n2nc(C)c3sc4ccccc4c3c2=O)cc1OC (configuration not stated)	6.51µM*	i	i	.	6.51µM*	.
COC(=O)c1ccc(C2c3c(oc4ccccc4c3=O)C(=O)N2CCCN2CCOCC2)cc1 (configuration not stated)	?	i	i	-1.9%	20.6µM*	4.3%
Cc1ccc(CNC(=O)c2nc(S(=O)(=O)Cc3ccc(C)cc3)ncc2Cl)cc1	3.26µM*	?	?	.	5.8µM*	.
O=C(NCCN1C(=O)S/C(=C\c2ccc(OC(F)F)cc2)C1=O)[C@@H]1CCCN1C(=O)c1cccs1	?	?	i	13.1%	?	5.1%
Cc1ccc(C(=O)CCC(=O)OCC(=O)N2CCN(S(=O)(=O)c3ccc(C)cc3C)CC2)cc1	-2.3%	i	i	-1.7%	-24.2%	-4.2%
CCC(C(=O)NCCc1ccc(OC)c(OC)c1)n1nc(C)c2sc3ccccc3c2c1=O (configuration not stated)	8.2µM*	i	i	.	9.2µM*	.
Cc1nn(CC(=O)NCc2ccccc2Cl)c(=O)c2cccn12	-14.6%	i	i	.	-16.9%	.
COc1cc(/C=C2/N=C(C3CCCCC3)OC2=O)cc(OC)c1OC	-19.2%	i	i	0.3%	-21.2%	2.2%
COc1ccccc1C(=O)Nc1nc2ccccc2[nH]1	1.84µM*	4.11µM*	2.31µM*	1.46µM*	4.61µM*	1.3µM*
CC1=C(C(=O)N(C(C)C)C(C)C)CC(CC(=O)NCCc2ccccn2)C(=O)N1Cc1ccc(C(C)(C)C)cc1 (configuration not stated)	?	i	i	-15.4%	16.4µM*	-4.1%
CCn1c(CSc2nc3ccccc3s2)nnc1SCC(=O)c1ccc(Cl)cc1	20.6µM*	i	i	-27.3%	16.4µM*	?
COc1ccc(CNC(=O)COC(=O)c2ccc(S(=O)(=O)N3CCOCC3)cc2)cc1	-26.4%	i	i	15.2%	0.2%	21.2%
CC(=O)Nc1ccc(C(=O)N2CCCCC2c2cc(C(=O)Nc3cccc4c3CCCC4)no2)cc1 (configuration not stated)	?	?	?	16.4µM*	?	5.8µM*
CCCCNC(=O)CCC1N=C2c3ccccc3N=C(SCC(=O)NCCc3ccc(OC)c(OC)c3)N2C1=O (configuration not stated)	-0.1%	i	i	.	5.8%	.
Cc1ccc(C)c(CN2C(=O)c3ccccc3S(=O)(=O)c3ccc(C(=O)N(C)C4CCCCC4)cc32)c1	20.6µM*	.	.	.	?	.
CCOc1ccc(CO[C@@H]2O[C@H](CO)[C@@H](O)[C@H](O)[C@H]2NC(C)=O)cc1OC	-4.3%	i	i	15.8%	7.6%	24.0%
CC(C)(C)NC(=O)NC(=O)COC(=O)c1cccc(OC(F)F)c1	-5.6%	i	i	0.2%	-8.7%	1.3%
CCOc1ccc(/C=C2/Sc3ccc(C(=O)NCC4CCCO4)cc3N(C)C2=O)cc1OC (configuration not stated)	?	i	i	-15.1%	?	-6.6%
Cc1[nH]c2ccccc2c1C(=O)CCl	3.66µM*	?	i	?	2.59µM*	?
COc1cc(CN(C(=O)c2ccc(Cl)cc2)C2CCS(=O)(=O)C2)cc(OC)c1OC (configuration not stated)	-3.6%	i	i	.	0.4%	.
Cc1ccccc1-c1nc(CN2CCC(C(=O)N3CCC(C(N)=O)CC3)CC2)c(C)o1	-0.8%	i	i	14.9%	18.3%	-0.4%
O=C(NCCc1ccccc1)c1ccc2nc(N3CCCCC3)sc2c1	?	i	i	.	-11.0%	.
O=C1Nc2ccccc2O/C1=C\c1ccccc1Br	-9.5%	i	i	-6.8%	0.2%	-18.6%
Cc1ccc(NCc2cc3cc4c(cc3n(CC(=O)Nc3ccc(C)cc3)c2=O)OCCO4)cc1	8.2µM*	.	.	.	7.31µM*	.
SMILES	TDP1 cell noCPT	KB-V1 cytotox	KB-3-1 tox	HT1080-NT tox	DT40 TDP1 CPT	HT1080 IDH1KD tx
Cc1ccc(CN(Cc2ccco2)C(=O)COc2ccc(Cl)cc2Cl)cc1	18.4µM*	?	i	.	?	.
O=C(O)c1ccc(NC2=C(N3CCOCC3)C(=O)c3ccccc3C2=O)cc1	?	i	i	-1.8%	?	5.0%
CCOC(=O)c1c(NC(=O)CSC2=NN3CCCC(=O)N=C3S2)sc2c1CCCCC2	?	i	?	-11.6%	20.6µM*	-1.0%
Cc1ccc(-c2ccc(S(=O)(=O)N3CCN(C)CC3)cc2)cc1	-5.4%	13µM*	i	-1.8%	1.4%	1.4%
Cc1cc2ccccc2nc1-c1ccccc1F	?	i	i	10.9%	2.2%	9.6%
CCc1cccc2c(C(=S)N3CCOCC3)c[nH]c12	-11.3%	i	i	10.5%	0.8%	23.3%
O=C(NCc1ccccn1)c1cc(-c2ccc(Cl)cc2)oc1C(F)(F)F	?	?	i	-1.8%	?	-3.4%
CC(=O)c1cccc(OCC(=O)Nc2cc(S(=O)(=O)N3CCOCC3)ccc2N2CCCC2)c1	-4.4%	i	?	-0.4%	-12.2%	0.9%
Cc1ccc(S(=O)(=O)NNc2nc3ccccc3nc2C(F)(F)F)cc1	18.4µM*	?	i	-14.9%	?	-12.2%
CN(C(=O)c1ccc2c(c1)N(Cc1ccccc1F)C(=O)c1ccccc1S2(=O)=O)C1CCCCC1	23.1µM*	?	i	.	?	.
O=C(NCC1(N2CCCCC2)CCCCC1)C1CC(=O)N(c2ccc3c(c2)OCCO3)C1 (configuration not stated)	3.6%	i	i	0.0%	0.9%	8.8%
